# From ChEMBL document CHEMBL3988442, “University of Dundee, Small-Polar-MMV Screening Library” (2021)
# Among all 38,000 compounds or so, about 1,200 (3.2%) showed an effect of 50% or more. The median lay at about -58%. For the sample, strong results were picked, then their nearest neighbours and some compounds at random.
# Test system: Plasmodium falciparum
# Assay: Calibr Malaria Delayed Death Assay SOP
# Format: functional, organism-based
# Parameters: scale not given: in the data most compounds retested in dose-response had high values
# Details: concentration 4.99e-06 (unit not given; other assays of the set use mol/L)
row,Structure (SMILES),Percent Effect [%]
1,CN1CCCCc2c1nc1c(c2N)CCCC1,64.21
2,Fc1cnc(N2CCCC3(CCN(c4ncccn4)C3)C2)nc1 (stereo unspecified),-118
3,COc1ccc(C(=O)C2CCCN(CCc3ccccc3)C2)c(OC)c1 (stereo unspecified),71.36
4,Cc1cccc(OC2CCN(Cc3ncc[nH]3)CC2)c1,7.466
5,Cc1nn(C)c(C)c1CCC(=O)N1CCc2sccc2C1,-11.91
6,COCC(O)CN(C)c1ccnc2cc(F)ccc12 (stereo unspecified),-53.9
7,CCOCC(O)CN1CCN(C(=O)Cc2ccccc2Cl)CC1 (stereo unspecified),-127.6
8,Cc1cc(C(=O)N2CCNC(=O)C2)c(C)n1Cc1ccccn1,-70.27
9,O=C(O)CN1CCC(c2ccccc2)CC1,-86.8
10,Oc1ccc2oc3c(c2c1CN1CCOCC1)CCCC3,15.46
11,COc1c[nH]c(C(=O)N2CCN(c3ccccc3)CC2)cc1=O,-92.19
12,Cc1cc(-n2cccn2)ccc1CN1CCC(O)(CN2CCCCC2)C1 (stereo unspecified),60.7
13,CC(NCc1cccc(COC2CCCC2)c1)c1cnn(C)c1 (stereo unspecified),19.99
14,Br.Cc1cc(C)c(N(CC(O)CNCc2ccccc2)S(C)(=O)=O)c(C)c1 (stereo unspecified),69.59
15,CO[C@H]1CNC[C@@H]1NC(=O)c1cc(C)nc2c(C)cc(C)cc12,73.93
16,O=C(Nc1nc2c(s1)CN(S(=O)(=O)C1CC1)CC2)c1ccsc1,-79.83
17,Cc1ccc(N2CC[C@H]3CO[C@H](CN(C)Cc4ccco4)[C@H]3C2)nn1.O=C(O)C(F)(F)F.O=C(O)C(F)(F)F,-41.04
18,CC(C)n1ccnc1C1CCN(C(=O)c2ccccc2)CC1,-13.68
19,O=C(CCCn1cnc2ccccc2c1=O)Nc1nc[nH]n1,-6.042
20,NCCc1nc(N(Cc2cncs2)C2CC2)c2ccccc2n1,-36.69
21,Fc1cccc(CN2CCN(Cc3cscn3)CC2)c1,-54.95
22,O=C(NCc1cnn2cccnc12)c1cccc(CC2CCNCC2)c1,65.91

row,Structure (SMILES),Percent Effect [%]
1,Cc1noc(C)c1CN1CC[C@H]2OCC[C@@]2(C(=O)NCC2CC2)C1.O=C(O)C(F)(F)F,-150.6
2,N#Cc1ccccc1CN1CCc2sccc2C1,-109.2
3,CC(C)C[C@H](NC(=O)Cn1ccc2c(Cl)cccc21)C(=O)O,-50.44
4,Cc1ccc(S(=O)(=O)N2CCCCC(N3CCN(C)CC3)C2)cc1F (stereo unspecified),37.26
5,CNC(=O)NCC1CCC2(CCN(C(=O)c3ccccn3)CC2)CO1.O=C(O)C(F)(F)F (stereo unspecified),-170.4
6,CN1CCC(C(=O)N2CCCN(c3cccnn3)CC2)C1 (stereo unspecified),-4.513
7,O=C(O)c1cn2cc(C(F)(F)F)ccc2n1,-36.42
8,Cc1cccc(S(=O)(=O)N2Cc3nccn3CC(CN(C)C)C2)c1 (stereo unspecified),1.767
9,CC(NCCN1CCC(N(C)C)CC1)c1ccc(Cl)s1 (stereo unspecified),74.67
10,CC(C)(C)CN1CCCC12CCN(S(=O)(=O)c1ccccc1)C2.O=C(O)C(F)(F)F (stereo unspecified),29.05
11,CCN(CC)C(=O)c1c(Cl)cnn1CC,-101.8
12,CC(C)C(=O)N1CCc2c(CN(C)Cc3ccco3)cncc2C1.Cl.Cl,-39.92
13,CCCc1n[nH]c(C2CN(C(=O)CCn3ccccc3=O)CCO2)n1 (stereo unspecified),-67.64
14,Cc1cc(=O)[nH]c(=O)n1-c1ccccc1Br,-82.44
15,Cc1cc(C)n(C2CN(CC(=O)NC3CCS(=O)(=O)C3)C2)n1 (stereo unspecified),-92.21
16,O=C1CN(S(=O)(=O)CC(F)(F)F)CC(O)CN1CCCc1ccccc1 (stereo unspecified),-64.11
17,Cc1ccc2nc(CN3CCC(O)(CN4CCCC4)CC3)cc(O)c2c1,-44.54
18,Cn1nc(C(=O)NC2(c3ccc(Cl)cc3)CCCC2)ccc1=O,37.39
19,Cc1ccnc(N2CCCC(c3nncn3C3CC3)C2)n1 (stereo unspecified),-51.92
20,CCOCc1cncc2c1CCN(C(=O)c1cscn1)C2.O=C(O)C(F)(F)F,-50.24
21,Cc1cccc2c(CCNC(=O)NCCC[S+](C)[O-])c[nH]c12 (stereo unspecified),-83.64
22,COCCNC(=O)NCc1ccc(OC(C)C)c(F)c1,-81.14

row,Structure (SMILES),Percent Effect [%]
1,CCn1cc(CN2CCCN(C3Cc4ccccc4C3)CC2)cn1,8.565
2,CN1CCOC(CNCc2cccc(OCC(F)(F)F)c2)C1 (stereo unspecified),11.83
3,CCc1ccc(S(=O)(=O)N2Cc3c(CN(C)C)nn(C)c3C2)cc1.O=C(O)C(F)(F)F,62.16
4,Cc1n[nH]c(C)c1CNC(=O)N1CCCC(Cc2nccn2C)C1 (stereo unspecified),-135.2
5,CC(c1ccc(F)c(F)c1)N1CCN(Cc2nccn2C)CC1 (stereo unspecified),-18.79
6,COc1ccc(C[C@H]2CN(c3nnc(C)s3)CC[C@H]2OC)cc1.O=C(O)C(F)(F)F,-6.177
7,Cc1cnn(CCNCc2csc(COc3ccccc3)n2)c1,42.25
8,Cc1nc(CN2CCC23CCN(Cc2ccoc2)CC3)cs1,35.85
9,CN(Cc1cnn(C)c1)C(=O)CCc1ccc2c(c1)OCO2,-45.89
10,CC(=O)N1CCN(c2nc(C(F)(F)F)nc3sc(C)c(C)c23)CC1,-31.05
11,N#CCCN(CCC#N)Cc1ccc(Br)c2cccnc12,-154.3
12,CC1c2ncc(Cn3cccn3)n2CCN1S(C)(=O)=O.O=C(O)C(F)(F)F (stereo unspecified),-110.2
13,Cc1cc(N2CCC3(CCCN(C4CCOCC4)C3=O)C2)ccn1 (stereo unspecified),-85.7
14,CS(=O)(=O)C1(CNCc2cccc(-n3cccn3)c2)CCOCC1,-93.15
15,O=C(O)C(F)(F)F.c1ccc(NC[C@@H]2CCC[C@@H]3CN(Cc4cc[nH]n4)C[C@@H]32)nc1,-36.14
16,Cc1cccc(CNCC2COC3(CCCC3)O2)c1C (stereo unspecified),-41.87
17,CN(Cc1ccsc1)C(=O)CNC(=O)N1CCc2ccccc2C1,-30.75
18,CC1CCCCN1CCNC(=O)c1ccn(-c2ccc(F)cc2)n1 (stereo unspecified),33.02
19,O=C(NCC(=O)N1CCCC1Cc1cccc(F)c1)C1CCCC1 (stereo unspecified),-29.53
20,O=C(c1cnc(C2CC2)nc1O)N1CCN(Cc2ccccc2F)CC1,-42.64
21,CC/N=c1\nc(NCC)nc2n1C(O)(Nc1ccc(C)cc1C)CS2 (stereo unspecified),-60.63
22,N#Cc1cc(F)c(NCc2ccc(F)cc2)c(F)c1,-56.06

row,Structure (SMILES),Percent Effect [%]
1,COCCN(Cc1cccnc1)S(=O)(=O)c1ccc(F)cc1C,-88.98
2,Cc1cccc(CN2C[C@@H]3CCCO[C@@H]3[C@H](NS(C)(=O)=O)C2)n1,-67.26
3,Cc1cc(NCCc2nc(C)cs2)nc(-c2cccnc2)n1,-152.4
4,CN(C)S(=O)(=O)N1CC[C@]2(O)CCN(Cc3cc(F)cc(F)c3)C[C@@H]2C1,-90.9
5,CN1Cc2c(C(=O)NC3CCCCC3)ncn2-c2ccccc2S1(=O)=O.O=C(O)C(F)(F)F,-186.4
6,COC(C)(C)C(=O)NCC1CCN(Cc2cc3ccccc3[nH]2)C1 (stereo unspecified),-53.37
7,CC(=O)c1ccc(-c2cc(C(F)(F)F)cc(N(C)C)n2)cc1,-183.7
8,Cc1cnc(C(=O)NCC(c2ccc(C)o2)N2CCOCC2)cn1 (stereo unspecified),-124.5
9,CC1c2ncc(CN3CCN(C)CC3)n2CCN1Cc1cnn(C)c1.O=C(O)C(F)(F)F.O=C(O)C(F)(F)F.O=C(O)C(F)(F)F (stereo unspecified),-76
10,Cc1ccc(-c2n[nH]cc2CNCC2CCN(CC(C)O)CC2)cc1 (stereo unspecified),-46.8
11,Cc1cc(C)n(-c2cncc(NCCC(=O)NC(C)C)n2)n1,-25.6
12,O=C(c1ccc[nH]1)N1CCOCC2(CCN(C3CCOCC3)C2)C1 (stereo unspecified),-29.73
13,Cc1cc(NC(=O)NC(C)CN2CCN(c3ccccc3)CC2)on1 (stereo unspecified),58.09
14,O=C(CCc1nc2cc(Br)cnc2[nH]1)NCCCN1CCOCC1,-51.18
15,OC1COCCN(Cc2cc(-c3ccccc3OC(F)(F)F)no2)C1 (stereo unspecified),-13.03
16,COc1cccc(CNc2nc(N3CCOCC3)ns2)c1OC,-58.35
17,CCc1nc(N2CCC3(CCC(=O)N(Cc4ccncc4)C3)CC2)no1,-12.44
18,CC(=O)c1cn(CCC(=O)Nc2c3c(nn2C)CSC3)c2ccccc12,26.69
19,O=C1NCCCCC1Sc1ccccc1F (stereo unspecified),-25.7
20,Cc1ncc(CN(C)CC(O)c2ccc(OC(F)(F)F)cc2)s1 (stereo unspecified),62.45
21,CN1CCN(Cc2ccccc2CNC(=O)c2cc(Br)ccc2F)CC1,76.59
22,CC(C)(C)C1CC(=O)Nc2c1cnn2Cc1ccco1 (stereo unspecified),-56.11

row,Structure (SMILES),Percent Effect [%]
1,CC(C)(C)CNC(=O)c1ccc(C(=O)O)cc1,-149.2
2,COCCN1CCCC(c2nccnc2Nc2nc(C)cs2)C1 (stereo unspecified),-10.08
3,CCN1CCOC(CNCc2ccc(OC)c(F)c2)C1 (stereo unspecified),-53.15
4,O=C1NCCCCC1NCc1csc(-c2ccsc2)n1 (stereo unspecified),-129.5
5,Cc1ccc2[nH]c(CN3CC[C@@H](N4CCN(C)CC4)[C@H](O)C3)c(C)c2c1,-45.01
6,COCCNS(=O)(=O)c1cccc2c1CN(C(=O)c1cc(C)on1)CC2,-82.56
7,N#Cc1ccc(F)c(CNC(=O)NC(CO)c2ccccc2)c1 (stereo unspecified),-103.2
8,CCc1ccc(C(=O)N2CC(C(=O)NC(C)C)C3(CCOCC3)C2)cc1 (stereo unspecified),-34.39
9,COCCOCC(=O)NC1CCN(c2ccccn2)CC1,-21.4
10,CN1CCC2(C=C(C(=O)N(C)C)c3ccccc32)CC1,59.58
11,Cc1ccccc1CC(=O)N1C[C@@H]2COC[C@]2(CN(C)C)C1.O=C(O)C(F)(F)F,-70.43
12,CC[C@H]1CN2CC[C@H]1C[C@@H]2CNC(=O)Nc1cccc(C#N)c1,-82.85
13,CC(C)OCCC(=O)NCC(c1c(F)cccc1F)N(C)C (stereo unspecified),-18.53
14,Cc1ccccc1C(=O)N1CCCn2cnc(CN3CCCC3=O)c2C1,-111.5
15,CSC(C)(C)CNC(=O)NC1CCN(CC2CC2)C1 (stereo unspecified),-39.54
16,COCC(=O)NCC[C@H]1CC(C)(C)Oc2ccccc21,-148.4
17,CCOC(=O)C(C)NC(=O)N1CCN(c2nc3ccccc3n2C)CC1 (stereo unspecified),-114
18,CC(C)NC(=O)[C@@H]1CC[C@@H]2[C@@H](CCN2Cc2cn(C)c3ccccc23)O1.O=C(O)C(F)(F)F,76.85
